# TDP1 block: qHTS Assay for Inhibitors of Tyrosyl-DNA Phosphodiesterase (TDP1). Potency, µM (doses to about 130 µM), hits mostly inhibitors. recombinant TDP1, AlphaScreen DNA substrate cleavage. 350,000 tested, 0.28% active. AID 485290, 2010. Tyrosyl-DNA phosphodiesterase 1 (Homo sapiens), Q9NUW8; also: nearly all actives have a fitted effect of over 40% in size
#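 AlphaScreen read-out: signal falls as enzyme removes the 3' tyrosine-FITC from a 5'-biotinylated DNA oligo (15 nM, 5 min, RT). Enzyme was E. coli-made recombinant Tdp1 at 1 nM, exposed to compound for 15 min beforehand; beads 10 ug/ml, 10 min.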
# TDP1 cell noCPT: qHTS for Inhibitors of human tyrosyl-DNA phosphodiesterase 1 (TDP1): qHTS in cells in absence of CPT | DT40 Tdp1-/- hTDP1 cells, no CPT, ATP luminescence, 48 h | Potency, µM (top dose mostly 46.2 µM), most hits filed as inhibitors | 420,000 tested, 15% active | AID 686978, 2013; also: nearly all actives have a fitted effect of over 55% in size
#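 Camptothecin absent (DMSO only). Human TDP1-complemented DT40 knockout cells, 400 cells/well, 37 °C for minimum 48 hr; ATP measured via CellTiter-Glo, 30 min dark incubation, luminescence.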
# TDP1 cell CPT: qHTS for Inhibitors of human tyrosyl-DNA phosphodiesterase 1 (TDP1): qHTS in cells in presence of CPT; chicken DT40 Tdp1-/-;hTDP1 cells + 20 nM CPT, ATP luminescence, 48 h; Potency, µM (series often up to 46.2 µM), hits mostly inhibitors; 420,000 tested, 12% active; also: nearly all actives have a fitted effect of over 55% in size
#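 Chicken DT40 Tdp1-/- cells complemented with human TDP1, 400 cells/well, exposed to compounds plus 20 nM camptothecin for at least 48 h at 37 C; viability read as ATP content by CellTiter-Glo luminescence.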
# KAT2A inh: qHTS Assay for Inhibitors of GCN5L2 | 390,000 tested, 0.21% active | GCN5L2 HAT assay, ThioGlo1 CoA-SH fluorescence | Potency, µM (top dose mostly 58.9 µM), actives largely listed as inhibitors | Histone acetyltransferase KAT2A (Homo sapiens), Q92830
#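 Fluorescence readout, Ex340nm/Em540nm: ThioGlo1 (50uM final) reacts with free CoA thiol released as 20nM GCN5L2 acetylates H3(1-25) peptide (75uM) using acetyl-CoA (70uM). Compound and enzyme sat 15 min beforehand; 20 min room-temperature reaction.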
# VDR inh: Inhibitors of the vitamin D receptor (VDR): qHTS | VDR-SRC2-3 peptide fluorescence polarization, 2 h | Vitamin D3 receptor (Homo sapiens), P11473 | 400,000 tested, 0.93% active | Potency, µM, most hits filed as inhibitors | AID 504847, 2011
#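 Two reagent solutions held at 4 deg C in the dark were dispensed, compounds pinned at 23 nl, and the mixture incubated 2 h at room temperature. Read-out: fluorescence polarization of VDR–SRC2-3 peptide binding.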
# PLK1 PBD block: qHTS for Inhibitors of PLK1-PDB (polo-like kinase 1 - polo-box domain): Primary Screen; Plk1 PBD binding of FITC phosphopeptide, fluorescence polarization; Potency, µM, hits mostly inhibitors; 360,000 tested, 2.8% active; AID 720504, 2013; also: series mostly up to about 57 µM; nearly all actives have a fitted effect of over 65% in size
# Numbers stand for hits; . = inactive; ? = inconclusive; / = not tested or not shown; ! = a repeat was not active; [ ] = remark or other dose. In the library only some 18% were active in any assay of this set; here they are far more common. Calls follow the shape of the dose curve; as a rule, active = well fitted curve in the direction sought with a large enough effect; inconclusive = small, poorly fitted or top-dose-only effect, or another doubt; inactive = no such curve, though single readings can be large; an effect the other way counts as inactive or inconclusive.
SMILES,TDP1 block,TDP1 cell noCPT,TDP1 cell CPT,KAT2A inh,VDR inh,PLK1 PBD block
CC(=O)[C@@]1(O)CC[C@H]2[C@H]3C[C@@H](C)C4=CC(=O)C=C[C@]4(C)[C@@]3(F)[C@@H](O)C[C@]21C,.,/,/,.,.,/
Cn1c(CCN2CCCC2)nc2cc(NC(=O)COc3ccc(Cl)cc3)ccc21,/,16.4µM,?,/,/,.
COC(=O)C(C)NC(=O)c1cn(-c2ccccc2OC)c(=O)c2ccccc12 (configuration not stated),/,.,.,.,.,.
Cc1ccc(CN(Cc2ccco2)C(=O)c2ccccc2Br)o1,.,15µM,12µM,.,.,/
CC1CCC2(CC1)NC(=O)N(Cc1cccc(C(F)(F)F)c1)C2=O (configuration not stated),.,?,18µM,.,.,.
COc1ccccc1CCNC(C)CCc1ccc(O)cc1 (configuration not stated),.,.,?,.,.,.
CCc1oc2ccccc2c1C(=O)c1cc(Br)c(O)c(Br)c1,.,?,?,?,50µM!,8.4µM
CCC(C)(C)n1nnnc1C(C(C)C)N(CCN1CCOCC1)Cc1cc2cccc(C)c2[nH]c1=O (configuration not stated),.,.,18.4µM,.,.,.
Cc1nc2c(nnn2Cc2ccccc2Cl)c(=O)[nH]1,/,.,.,.,.,.
O=C(CSc1cccc2cccnc12)N/N=C/c1cccc(O)c1,.,16.4µM,?,.,.,.
CN(Cc1ccccc1)c1nc2c(S(=O)(=O)c3ccccc3)nnn2c2ccsc12,.,.,.,.,.,/
Cc1ccc(SC[C@H](Cc2ccccc2)N2CC[C@@H](C)CCC2=O)cc1,/,13µM,11µM,.,.,.
COc1ccc(Cl)cc1N=C1NC(=O)CC(C(=O)Nc2ccccc2C(F)(F)F)S1 (configuration not stated),.,/,/,.,.,/
CNc1cncc(-c2cccc(NS(C)(=O)=O)c2)n1,/,?,?,/,/,.
Cc1ccccc1S(=O)(=O)NNC(=O)C(=O)NNc1ccccn1,.,23µM,?,.,.,.
CCCCC[C@@H]1C=C(C(=O)O)[C@H](c2ccc(CC)cc2)N1S(=O)(=O)c1ccc(C)cc1,.,.,.,.,.,27µM
Cc1cc(C)cc(NC(=O)Nc2ccccc2N2CCCCC2)c1,.,16µM,?,.,.,.
CO[C@H]1[C@H](NC(=O)C(C)C)c2ccccc2C12CCN(Cc1c(C)nn(C)c1Cl)CC2,/,.,.,/,/,/
CC(=O)Nc1ccc(-c2ccnc3c2CC(C(=O)Nc2cccc(C(C)=O)c2)O3)cc1 (configuration not stated),/,15µM,?,/,/,.
COCCNC(=O)C1(C)CCCN(Cc2csc(-c3ccc(Cl)cc3)n2)C1 (configuration not stated),/,13µM,12µM,/,/,.
CCN(CC)CCCN(Cc1cc2ccc(C)c(C)c2[nH]c1=O)C(=O)NC1CCCCC1,.,?,?,.,.,.
COC(=O)c1ccccc1-c1cc(C)cc2c1OC(CNC(=O)c1cc(C)n(C)n1)C2 (configuration not stated),/,?,.[9.04 µM],/,/,/
Cc1ccc(S(=O)(=O)C(CNC(=O)c2ccccc2F)c2cccs2)cc1 (configuration not stated),.,15µM,?,.,.,/
N#Cc1cc2c(nc1Cl)CCCC2,.,?,.,.,.,.

# Bioassay records from PubChem BioAssay.
